# Measured values taken from PubChem BioAssay (NCATS).
# Inconclusive results are not listed. Values without a mark were called inactive. Calls of active or inactive are those of the source. Calls come from the whole dose curve; as a rule, active = well fitted cell-killing curve with a large enough effect; inconclusive = small, poorly fitted or top-dose-only effect, or effect the other way; inactive = flat fitted curve, though single readings scatter.
# Tested on: Tov-21-G
# Assay: Primary qHTS to identify gynecologic anti-cancer compounds using libraries of approved drugs and bioactive compounds (AID 1345084); note: nearly all actives have a fitted effect of over 55% in size
# Details: Gynecologic cancer cell panel viability, ATPlite luminescence, 48 h; series mostly up to 57.5 µM; activity change, negative = cytotoxicity: at the top concentration
# How it was run: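 48 h compound exposure at 37 C, 5% CO2; five-point qHTS. ATPlite luminescence readout of cell ATP.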
# % is set by controls: 0 for no effect and ±100 for the full control effect; potency is the fitted concentration of half-maximal effect.
SMILES,"activity change, negative = cytotoxicity",Potency
CC(NCCCc1cccc(C(F)(F)F)c1)c1cccc2ccccc12 (centres undefined),0.95% [at 25.3 µM],
CCNC1(C(N)=O)CN(c2nc(C)nc3c(-c4ccc(Cl)cc4)c(-c4ccccc4Cl)nn23)C1,23.4%,
CCc1c(Cl)c(O)c(Cl)c(O)c1C(=O)O[C@H]1[C@H](O)[C@H](OC)[C@H](OC/C2=C\C=C\C[C@H](O)/C(C)=C\[C@H](CC)[C@@H](O[C@@H]3OC(C)(C)[C@@H](OC(=O)C(C)C)[C@H](O)[C@@H]3O)/C(C)=C/C(C)=C/C[C@@H]([C@@H](C)O)OC2=O)O[C@@H]1C,10.2% [at 25.3 µM],
CCCN(CCc1ccsc1)C1CCc2c(O)cccc2C1 (centres undefined),1.3%,
CC(=O)O[C@@H]1[C@@H](O)[C@H](O[C@@H]2[C@@H](O)[C@@H](O)[C@H](O[C@H]3[C@H](O[C@H]4[C@H](O[C@H]5CC[C@@]6(C)C(CC[C@]7(C)C6CC=C6[C@@H]8CC(C)(C)CC[C@]8(C(=O)O)CC[C@]67C)[C@]5(C)CO)O[C@H](CO)[C@@H](O)[C@@H]4O)OC[C@@H](O)[C@@H]3O)O[C@H]2C)OC[C@H]1O (some centres undefined),-11% [at 11.6 µM],
Fc1ccc2c(CCNCc3cccc(OCC(F)(F)C(F)F)c3)c[nH]c2c1,11.2%,
Cc1cc2c(cc1N1C(=O)c3cccc4c(CCCO)ccc(c34)C1=O)n(C)c(=O)n2C,-27.1% [at 25.3 µM],
Cc1c(F)ccc(C(=O)Nc2cc([N+](=O)[O-])ccc2N2CCN(C)CC2)c1Cl,9.96%,
Cc1ccnc(NC(=O)C(C)c2cccc(C(=O)c3ccccc3)c2)c1 (centres undefined),3.07%,
CC1=CC2/C=C(\C)CCC(O)C/C=C/C(=O)OC23C(=O)NC(CC(C)C)C3C1C (centres undefined),2.22% [at 25.3 µM],
CC[C@H]1CN(c2nc(N)c(C(N)=O)nc2Cl)CCN1C1CCN(Cc2ccc(Cl)cc2)CC1,0.352%,
COc1cccc(NCCC2(c3ccccc3)CC(C)(C)OC(C)(C)C2)c1,-2.25%,
CNc1cc2[nH]c(=O)n(-c3ccc(NC(=O)NS(=O)(=O)c4ccc(Cl)s4)cc3)c(=O)c2cc1F,4.11%,
Fc1ccc(CN2CCC(Nc3ccc(C(F)(F)F)nn3)CC2)cc1F,3.98%,
COc1cc(OC)c(NC(=O)c2ccc(Cc3cc4c(cc3C)C(C)(C)CCC4(C)C)o2)c(OC)c1,5.39%,
C/C=C(/C=C(C)/C=C/C=C/C=C(\C)C(=O)C12OC1C(O)(CCO)NC2=O)C(=O)OC (centres undefined),-11.1% [at 25.3 µM],
C=C1C(=O)OC2C1CCC1(C)C(O)CCC(=C)C21 (centres undefined),-20.1%,
Cc1cc(F)c(C(=O)Nc2cccc(-c3nncn3C(C)C)n2)cc1-n1cnc(C2CC2)c1,-18.9% [at 25.3 µM],
C/C=C(/C)C(=O)OC1C=C2C3C(C)C(C)C(OC(=O)C(C)C(C)O)CC3(C)CCC2(C)C2(C)CC(OC(C)=O)C3C(C)(C)C(O)C(=O)CC3(C)C12 (centres undefined),14.8% [at 25.3 µM],
Cc1nc(Nc2ccc(F)cc2)nc(N2CCc3ccccc3C2C)c1C (centres undefined),-0.246%,

SMILES,"activity change, negative = cytotoxicity",Potency
C#CC(=O)N(c1ccc(OC)cc1OC)C(C(=O)NCC(=O)OCC)c1cccs1 (centres undefined),,398 nM (active)
COC1CCN(C(=O)c2cc(Cc3n[nH]c(=O)c4ccccc34)ccc2F)CC1,-17.7%,
CCCc1ccc(OCC(=O)N(Cc2nc(-c3cccnc3)no2)C(C)C)cc1,-0.517%,
CC(=O)OC1CC(C)(C(=O)O)CC2C3=CC(=O)C4C5(C)CCC(OC6OC(C(=O)O)C(O)C(O)C6OC6OC(C(=O)O)C(O)C(O)C6O)C(C)(C)C5CCC4(C)C3(C)CCC12C (centres undefined),-2.43% [at 11.6 µM],
C=CC(=O)N1CCN(C(=O)CNc2cc(-c3ccccc3Cl)c(Cl)cc2OC)CC1,-14.5%,
Cc1c(C(=O)NCc2cccnc2)nn(-c2ccc(Cl)cc2Cl)c1-c1ccc(Cl)cc1,7.47%,
Cc1cccc(C#Cc2cc(F)cc(C#N)c2)n1,-6.46%,
NCC(CNc1nc(Nc2cccc(NC(=O)N3CCCC3)c2)ncc1I)C(=O)c1cccs1 (centres undefined),-4.3%,
COc1cc(C(N)=O)nc(-c2ccccn2)c1O,-5.51%,
COc1cc(O)cc(OC2OC(CO)C(O)C(O)C2O)c1 (centres undefined),3.62%,
N#Cc1ccc(N2N=C3c4ccc(C(=O)O)cc4CC[C@@H]3[C@@H]2C2CCCC2)cc1Cl,0.687%,
O=C([C@@H](Cc1cccc(C(F)(F)F)c1)NS(=O)(=O)c1cc(F)c2c(c1)CCNC2)N1CCCC1,-2.53%,
CCNC(=O)c1noc(-c2cc(Cl)c(O)cc2O)c1-c1ccc(OC)cc1,,562 nM (active)
O=C(NCc1nc2ccccc2c(=O)n1-c1ccc(F)cc1)Nc1ccc(Cl)c(C(F)(F)F)c1,8.12%,
C=C1C(=O)O[C@@H]2/C=C(\CO)CC/C=C(\CO)[C@H](OC(C)=O)C(OC(=O)C(C)CC)C12 (some centres undefined),-20.1% [at 25.3 µM],
O=C(NCC1CCN(Cc2cccc(Cl)c2)CC1)[C@@H]1CCCN(c2ncnc3c2nc2n3CCCC2)C1,0.773%,
C=C1C(=O)O[C@H]2C1CCC(C)=C1C(=O)C=C(C)[C@@]12O (some centres undefined),0.696%,
COC(=O)/C=C/C=C/C(=O)OC1C=C2COC(=O)C2(O)C2(C)CCCC(C)(C)C12 (centres undefined),-0.464% [at 25.3 µM],
CC1(C)CC[C@]2(C(=O)O)[C@H](O)C[C@]3(C)C(=CCC4[C@@]5(C)CC[C@H](O[C@@H]6O[C@H](CO[C@@H]7OC[C@H](O)[C@H](O)[C@H]7O[C@@H]7OC[C@H](O)[C@H](O)[C@H]7O)[C@@H](O)[C@H](O)[C@H]6O)C(C)(C)C5CC[C@]43C)[C@@H]2C1 (some centres undefined),4.39% [at 11.6 µM],
